# Shown are actives, neighbours in structure and some others; about 1.6% of the full set was active somewhere.
# KCNH2 WT inh = inhibitors of human wildtype KCNH2 potassium channel; U2OS, BacMam KCNH2, thallium flux FluxOr; hits give low values; AID 720551; activity change, % at 1.84 µM; 0.37% of 340,000 active;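 active = maximum activity change below -70%; inconclusive = maximum activity change between -70% and -50%; inactive = maximum activity change above -50%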; also: % is scaled to controls: 0 for no effect and ±100 for the full control effect
# Target sequence (Q12809 whole entry, looked up): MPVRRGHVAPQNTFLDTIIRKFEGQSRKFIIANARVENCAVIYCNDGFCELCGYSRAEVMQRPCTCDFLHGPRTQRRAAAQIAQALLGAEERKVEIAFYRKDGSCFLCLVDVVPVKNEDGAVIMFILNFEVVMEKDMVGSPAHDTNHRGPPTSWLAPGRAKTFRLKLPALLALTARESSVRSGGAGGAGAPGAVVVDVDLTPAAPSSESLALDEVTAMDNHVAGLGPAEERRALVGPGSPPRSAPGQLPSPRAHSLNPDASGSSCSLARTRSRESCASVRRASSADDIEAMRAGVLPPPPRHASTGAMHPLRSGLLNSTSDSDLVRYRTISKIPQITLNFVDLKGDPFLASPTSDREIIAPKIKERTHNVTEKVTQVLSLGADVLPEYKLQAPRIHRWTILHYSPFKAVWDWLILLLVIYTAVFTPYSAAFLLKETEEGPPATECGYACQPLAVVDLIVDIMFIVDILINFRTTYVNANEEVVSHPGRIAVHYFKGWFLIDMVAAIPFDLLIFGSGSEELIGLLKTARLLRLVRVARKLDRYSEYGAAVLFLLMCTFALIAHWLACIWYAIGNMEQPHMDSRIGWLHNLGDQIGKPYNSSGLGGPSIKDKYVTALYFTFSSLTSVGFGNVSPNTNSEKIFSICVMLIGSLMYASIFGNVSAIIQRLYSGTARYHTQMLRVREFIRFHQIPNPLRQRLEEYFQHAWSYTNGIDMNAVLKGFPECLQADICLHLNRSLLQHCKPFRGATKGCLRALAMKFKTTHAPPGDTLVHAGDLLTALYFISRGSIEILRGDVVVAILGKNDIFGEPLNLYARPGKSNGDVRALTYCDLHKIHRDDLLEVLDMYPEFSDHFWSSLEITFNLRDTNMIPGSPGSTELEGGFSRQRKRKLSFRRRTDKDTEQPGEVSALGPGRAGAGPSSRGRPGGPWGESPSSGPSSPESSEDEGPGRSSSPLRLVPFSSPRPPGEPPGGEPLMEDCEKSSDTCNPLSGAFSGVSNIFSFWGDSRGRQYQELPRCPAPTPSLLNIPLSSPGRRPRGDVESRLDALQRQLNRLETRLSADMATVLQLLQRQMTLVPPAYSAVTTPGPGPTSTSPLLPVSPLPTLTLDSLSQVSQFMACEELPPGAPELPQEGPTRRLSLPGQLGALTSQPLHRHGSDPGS
#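 U2OS cells were transduced with wild-type KCNH2 virus (2.03 x 10^8 / mL) for 4 h at room temperature, then cultured overnight at 37 C. Thallium flux was read with FluxOr dye. Rate constants were normalized to DMSO controls.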
# Akt phos inh = inhibitors of Akt phosphorylation. Neuro2A IGF-stimulated pAkt S473 HTRF, 20 min; hits give low values. activity change, % for hits at 50 µM. 0.32% of 360,000 active. AID 651550; in the data active = activity change below about -80%; inconclusive = mostly about -51% to -80%; also: % is scaled to controls: 0 for no effect and ±100 for the full control effect
#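 Single-point screen (50 µM final compound) in Neuro2A cells stimulated 20 min with 6 nM IGF at 37 deg C. After lysis, Ser473-phosphorylated Akt read by HTRF (ex 330 nm, em 615/665 nm) as the 665/615 ratio.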
# gsp antagonist = antagonists of gsp mutant (McCune-Albright syndrome) | 0.4% of 340,000 active | Potency, µM (highest dose often 76.9 µM), for the others: at the top dose activity change, negative = inhibition, usual class: inhibitors | gsp-mutant cells, cAMP HTRF, 30 min; calls by dose curve; cell line not stated here;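 also: intracellular cAMP measured with PDE inhibitor Ro 20-1724 present during compound exposure; potency is read from the fitted curve at half-maximal effect; % is scaled to controls: 0 for no effect and ±100 for the full control effect; nearly all actives have a fitted effect of over 65% in size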
#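 HTRF cAMP measurement after 30 min RT detection following 30 min, 37C compound treatment alongside […] (added as 300 uM solution) in G418-selected cells seeded at 2000/well and grown 16–24 h.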
# GRP78 ERSR act = induces the endoplasmic reticulum stress response in human glioma cells. U87-MG GRP78 promoter luciferase reporter, 16 h. Potency, µM, without a hit: at the top dose activation, usual class: activators. 0.02% of 420,000 active; active = well fitted activation curve with a large enough effect; inconclusive = small, poorly fitted or top-dose-only effect; inactive = no such curve, though single readings can be large or run the other way; also: potency is read from the fitted curve at half-maximal effect; series mostly up to about 76 µM; % of control where 0% means no effect; nearly all actives have a fitted effect of over 35% in size
#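 Stably transfected U87-MG glioma cells carrying a GRP78-based luciferase sensor; 16 h compound incubation. Luminescence end-point read 10 min after Bright-Glo addition at room temperature.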
# KCNH2 3.1 block = blocks the human KCNH2 3.1 channel isoform; U2OS KCNH2 3.1, thallium flux FluxOr; hits give low values; activity change, % (tested at about 1.8 µM); 0.95% of 340,000 active; AID 720553;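 active = maximum activity change below -70%; inconclusive = maximum activity change from -70% to -50%; inactive = maximum activity change above -50%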;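 also: thallium influx rate constant from kinetic fluorescence after stimulation buffer; % is scaled to controls: 0 for no effect and ±100 for the full control effect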
#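 Steps: virus added to U2OS suspension (4 h, RT, dark); medium with 10% FBS added, cells plated, 37 C overnight; FluxOr/Red40 loading buffer 45 min RT; stimulation buffer, 2 min kinetic read; rate constant normalized.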
# gsp ag = gsp mutant agonism. AID 624287. gsp mutant cells, cAMP HTRF, 30 min. Potency, µM (series often up to 76.9 µM), for the others: top-dose activation (cAMP increase), usual class: activators. 0.13% of 340,000 active; active = well fitted activation curve with a large enough effect; inconclusive = small, poorly fitted or top-dose-only effect, or another doubt; inactive = no such curve, though single readings can be large or run the other way; cell line not stated here;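 also: phosphodiesterase inhibitor Ro 20-1724 added with compounds to block cAMP breakdown; potency is read from the fitted curve at half-maximal effect; nearly all actives have a fitted effect of over 60% in size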
#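 Cells in DMEM/10% FBS with G418 were pretreated with compounds in DMSO plus […] (300 uM stock) for 30 min at 37C. cAMP was measured by HTRF (cAMP-d2 plus anti-cAMP antibody-K) after 30 min at room temperature.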
# * = called active by the depositor; i = inactive; ? = inconclusive; . = no result shown; [ ] = dose if it differs, or a comment.
SMILES,KCNH2 WT inh,Akt phos inh,gsp antagonist,GRP78 ERSR act,KCNH2 3.1 block,gsp ag
CC(=O)Nc1ccn(C2OC(C(COC(C)=O)NC(=O)C(C)NC(=O)OC(C)(C)C)C(OC(C)=O)C2OC(C)=O)c(=O)n1 (stereo not given),.,.,.,-3.9%,.,.
Cc1ccc(Sc2c(O)c3ccccc3n(C)c2=O)cc1,-21.0,i,23.1%,-1.9%,-9.8,12.6µM*
OC(COc1ccc(Cl)cc1)CN1CCN(c2cccc(Cl)c2)CC1 (stereo not given),7.2,i,-2.3%,6.0%,-77.8*,-2.4%[15.4 µM]
CC(C)(C)n1ncc2c(=O)n(Cc3cccc(OC(F)F)c3)cnc21,.,.,.,-0.5%,.,.
COc1cc(OC)c(OC)cc1CN1CCCC(c2[nH]ncc2-c2cccc(C(F)(F)F)c2)C1 (stereo not given),.,.,.,-2.2%,.,.
Cc1ccc(C)c(NC(=O)C(c2ccccc2)N2CCN(CC(=O)N3CCOCC3)CC2)c1 (stereo not given),-35.8,i,-2.7%,-3.0%,-89.0*,3.9%
Cc1cc(NC(=O)c2ccccc2Cl)no1,9.3,-103.7%*,-0.3%,-4.1%,17.7,-25.1%
COc1cc(C(=O)Nc2cccc(-c3nc4cc(C)ccc4o3)c2C)cc(OC)c1OC,5.5,-104.9%*,10.9%,-4.9%,2.7,-14.9%
CCN(CC)CCOC(=O)CCc1cccc2ccccc12,-10.6,i,3.4%,-5.0%,-7.1,0.0%
O=c1c2ccsc2ncn1Cc1cccc(C(F)(F)F)c1,-2.4,i,-1.8%,-1.2%,-7.4,12.6µM*
COc1ccc2c(c1)CCc1cnc(-n3ncc(C(=O)NC4CCOC4)c3C3CC3)nc1-2 (stereo not given),.,.,.,-2.9%,.,.
Cc1ccc(NC(=O)N2CCc3ccccc3C2)cc1,-5.8,i,2.5%,10.7%,-10.6,10.6%
Cc1cc(C)nc(N/C(=N\S(=O)(=O)Cc2ccccc2)Nc2ccc(F)c(Cl)c2)n1,5.2,i,1.6%,-5.5%,1.8,-77.6%
O=C1/C(=C/c2cccnc2)SC(=S)N1Cc1ccco1,-4.4,i,35.5µM*,-3.2%,2.7,-22.3%
COC(=O)C1=C(C)NC(C)=C(C(=O)O[C@H]2CCN(Cc3ccccc3)C2)C1c1cccc([N+](=O)[O-])c1 (stereo not given in full),.,.,.,-4.8%,.,.
Cc1ccccc1C(=O)Nc1ccnn1C1CCN(Cc2cccnc2)CC1,2.0,i,4.3%,-2.4%,1.9,0.0%
O=C(Nc1cccc(S(=O)(=O)N2CCCCC2)c1)c1ccc(Cl)nc1,16.1,i,50.1µM*,-5.7%,19.9,-16.8%
O=[N+]([O-])c1cccc2nc(-c3ccccc3)c(-c3ccccc3)nc12,-132.2*,i,-6.1%,-2.5%,-108.3*,-3.2%[15.4 µM]
Cc1ccccc1C1(CC(=O)N2CCCC2c2nccs2)CC(=O)N(C2CCCC2)C1=O (stereo not given),.,.,.,-4.6%,.,.
CCCOc1cc(N(CC)CC)ccc1/C=C(/C#N)c1nc2ccc(C)cc2[nH]1,-18.3,i,-6.9%,7.3%,-42.1,?
CC#CCC(C)[C@H](O)/C=C/C1[C@H](O)C[C@@H]2C/C(=C\CCCC(=O)O)C[C@H]12 (stereo not given in full),.,.,.,-2.1%,.,.
CN(Cc1ccon1)C(=O)c1cnn(-c2nccc(-c3ccc4c(c3)OCO4)n2)c1C1CC1,.,.,.,2.9%,.,.
Cc1cccc(C(=O)O)c1NC(=O)c1ccc(F)cc1,-194.3*,i,2.2%,-4.8%,0.2,3.6%
CCOc1cccc(C2/C(=C(/O)c3ccc4c(c3)CC(C)O4)C(=O)C(=O)N2Cc2ccncc2)c1 (stereo not given),-0.4,i,-12.9%,-6.6%,10.8,5.01µM*
Nc1nonc1NN=C1CCCCC1,-10.6,i,13.1%,2.8%,-80.5*,3.5%
CCC(C)[C@H]1CNCCN1CCC12CC3CC(CC(C3)C1)C2 (stereo not given in full),-14.8,i,10.7%,-2.6%,-136.2*,-6.1%

# Screening data from PubChem BioAssay.
